± gives the uncertainty stated by the source.

The text below walks through data of the supplement of paper PMC3898565.

In this experiment the test system is U87. As to the kind of experiment: cell viability relative to vehicle control; higher = less growth inhibition (less active). Conditions: 10 µM; 72 h.
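Note: viable cell number estimated from Alamar Blue fluorescence read at 560/90, part of a single-dose primary screen of an FDA-approved drug library.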

A word on the cell viability: it is a read-out of living cells in per cent, often relative to untreated cells. As to `CC(=O)O[C@H]1C[C@@H]2CC[C@@H]3[C@H](CC[C@@]4(C)[C@H]3C[C@H]([N+]3(C)CCCCC3)[C@@H]4OC(C)=O)[C@@]2(C)C[C@@H]1[N+]1(C)CCCCC1` [Pancuronium], the cell viability was 103.79 ± 0.081%.

As for `CC[C@]1(O)CC[C@H]2[C@@H]3CCC4=CCCC[C@@H]4[C@H]3CC[C@@]21C` [Ethylestrenol], the cell viability was 101.7 ± 0.91%.

On to `CNC(=O)Oc1ccc2c(c1)[C@]1(C)CCN(C)[C@@H]1N2C` [Physostigmine], for which the cell viability was 93 ± 1.4%. Take `CC(O)(CS(=O)(=O)c1ccc(F)cc1)C(=O)Nc1ccc(C#N)c(C(F)(F)F)c1` (stereo not given): the cell viability worked out at 103 ± 1.5%.

On to `C=C1C[C@@H]2[C@H](CC[C@]3(C)C(=O)CC[C@@H]23)[C@@]2(C)C=CC(=O)C=C12`, for which the cell viability came out at 107 ± 2.5%. In the case of `C[N+]1(CCC(C(N)=O)(c2ccccc2)c2ccccc2)CCCCC1` it was 102 ± 1.4%; in that of `CCN(C(C)=O)c1cccc(-c2ccnc3c(C#N)cnn23)c1` [Zaleplon], 111.7 ± 0.3%. With `CNCC(O)c1ccc(O)cc1` (stereo not given), the cell viability turned out to be 107 ± 4.5%. For `C[C@]12CC[C@H]3[C@@H](CCC4=CC(=O)CC[C@@]43C)[C@@H]1CC[C@@H]2O` [Testosterone], the cell viability came to 107 ± 1.6%. In the case of `COc1ccc2[nH]cc(CCN)c2c1` [5-Methoxytryptamine] it was 109 ± 1.3%. In the case of `NC1=NC(=O)C(c2ccccc2)O1` (stereo not given) [Pemoline] it was 102.8 ± 0.87%; in that of `C=C(C)[C@@H]1[C@H]2OC(=O)[C@@H]1[C@]1(O)C[C@H]3O[C@]34C(=O)O[C@H]2[C@]14C.CC(C)(O)[C@@H]1[C@H]2OC(=O)[C@@H]1[C@]1(O)C[C@H]3O[C@]34C(=O)O[C@H]2[C@]14C` [Picrotin - Picrotoxinin], 105 ± 1.3%; in that of `CN1C(=O)COc2c(C(=O)NC3CN4CCC3CC4)cc(Cl)cc21` (stereo not given) [Azasetron], 103 ± 1.1%. Under `COc1cc(N)c(Cl)cc1C(=O)NC1CN2CCC1CC2` (stereo not given) [Zacopride] stands 101.7 ± 0.79%; under `C[C@]12CCC(=O)C=C1CC[C@@H]1[C@@H]2CC[C@@]2(C)[C@H]1CC[C@]2(C)O` [Methyltestosterone], 66.4 ± 2.3%; under `C[C@]12Cc3c[nH]nc3C[C@@H]1CC[C@@H]1[C@@H]2CC[C@@]2(C)[C@H]1CC[C@]2(C)O` [Stanozolol], 107 ± 2.4%. For `CN1C(=O)CN=C(c2ccccc2)c2cc(Cl)ccc21` [Diazepam], the cell viability amounted to 98.6 ± 2.1%. In the case of `CC(C)CC(N(C)C)C1(c2ccc(Cl)cc2)CCC1` (stereo not given) [Sibutramine] it was 111.8 ± 0.39%; in that of `O=c1c2ccccc2[se]n1-c1ccccc1`, 107 ± 1.6%; in that of `CN1CC[C@]23CCCC[C@H]2[C@H]1Cc1ccc(O)cc13`, 101.4 ± 0.14%. Under `C[C@]12CC[C@H]3[C@@H](CCC4=CC(=O)CC[C@@H]43)[C@@H]1CC[C@@H]2O` [Nandrolone] stands 101.5 ± 0.8%; under `c1ccc(Cn2ccnc2)cc1`, 105 ± 1.2%. Under `NCCc1ccccn1` stands 104 ± 1.4%. For `c1ccc2c(c1)Nc1ccccc1S2`, the cell viability was found to be 110.5 ± 0.17%.

For `c1cncc([C@@H]2CCCN2)c1` [Nornicotine], the cell viability amounted to 111 ± 3.4%. In the case of `O=C1Nc2ccc(Cl)cc2C(c2ccccc2Cl)=NC1O` (stereo not given) [Lorazepam] it was 105.6 ± 0.26%; in that of `COc1ccc(C(CN(C)C)C2(O)CCCCC2)cc1` (stereo not given), 103 ± 1.8%; in that of `CC(C)CC(N(C)C)C1(c2ccc(Cl)cc2)CCC1` (stereo not given), 108 ± 1.9%. As for `CN1CC[C@]2(c3cccc(O)c3)Cc3nc4ccccc4cc3C[C@H]2C1`, the cell viability worked out at 103 ± 1.4%. Under `C[C@]12C/C(=C/O)C(=O)C[C@@H]1CC[C@@H]1[C@@H]2CC[C@@]2(C)[C@H]1CC[C@]2(C)O` [Oxymetholone] stands 113 ± 2.5%. In the case of `N=C(NCc1ccc(Cl)cc1)SCCCc1c[nH]cn1` [Clobenpropit] it was 102 ± 1.4%; in that of `CS(=O)(=O)Nc1ccc(Cc2noc(-c3ccc4[nH]cc(CCN)c4c3)n2)cc1`, 106 ± 1.2%; in that of `CCN(CC)CCOC(=O)C(O)(c1ccccc1)c1ccccc1`, 101 ± 3.5%. Under `Oc1ccc2c3c1O[C@H]1c4[nH]c5ccccc5c4C[C@@]4(O)[C@@H](C2)N(CC2CC2)CC[C@]314` [Naltrindole] stands 105 ± 3%; under `C[C@H]1CCC[C@H](O)CCCCCc2cc(O)cc(O)c2C(=O)O1`, 107 ± 2.7%.
